From PubChem BioAssay AID1159580 (chemical genetic matrix, 2015)
Several values for one entry are separate records, joined by “and”; a condition that tells them apart may be missing. Equal entries are not always repeated. The campaign covered roughly 5,500 compounds. About 2,000 (36%) were called active. Another 18% or so got no clear call; they are omitted. No stated cut-off is given here; in the data, active means normalized growth mostly below about 0.91 (no sharp cut-off); inconclusive means no clear call, values can overlap the other calls; inactive means mostly above about 0.92. Some of the results follow.

Assay: chemical genetic growth profiling, strain panel (AID 1159580);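 further: tested at 20 µM; growth read once vehicle control cultures reached saturation at 30 °C; 1 = growth at the plate median or of vehicle wells; lower values mean less growth of the strain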
Settings: S. cerevisiae deletion strains, growth OD

Measured: normalized growth

CC[C@H](CCC(C)[C@H]1CCC2C3CCC4C[C@@H](O)CC[C@]4(C)C3CC[C@@]21C)C(C)C (stereo partly drawn)
inactive: locus YAL013W, strain DEP1, active compounds read low 1.01 | locus YAL021C, strain ccr4, active compounds read low 0.968 | locus YAL026C, strain drs2, active compounds read low 0.955 | locus YAL030W, strain snc1, active compounds read low 0.985 | locus YBL061C, strain skt5, active compounds read low 0.988 | locus YBR009C, strain hhf1, active compounds read low 0.983 | locus YBR021W, strain FUR4, active compounds read low 0.993 | locus YBR023C, strain chs3, active compounds read low 0.988 | locus YBR171W, strain sec66, active compounds read low 0.976 | locus YBR229C, strain ROT2, active compounds read low 0.999 | locus YBR231C, strain swc5, active compounds read low 1.01 | locus YBR279W, strain paf1, active compounds read low 0.983 | locus YCL011C, strain gbp2, active compounds read low 0.986 | locus YCL016C, strain dcc1, active compounds read low 0.992 | locus YCL029C, strain bik1, active compounds read low 1.03 | locus YCL061C, strain MRC1, active compounds read low 0.99 | locus YCL069W, strain vba3, active compounds read low 0.971 | locus YCR088W, strain abp1, active compounds read low 0.988 | locus YDL005C, strain med2, active compounds read low 0.975 | locus YDL035C, strain GPR1, active compounds read low 1.01 | locus YDL040C, strain nat1, active compounds read low 0.991 | locus YDL074C, strain BRE1, active compounds read low 1 | locus YDL101C, strain DUN1, active compounds read low 1.01 | locus YDL185W, strain tfp1, active compounds read low 1.02 | locus YDL192W, strain arf1, active compounds read low 1.02 | locus YDR001C, strain nth1, active compounds read low 0.984 | locus YDR069C, strain doa4, active compounds read low 0.977 | locus YDR101C, strain arx1, active compounds read low 1.01 | locus YDR137W, strain rgp1, active compounds read low 0.973 | locus YDR159W, strain sac3, active compounds read low 0.975 | locus YDR162C, strain NBP2, active compounds read low 1.02 | locus YDR195W, strain ref2 0.946 | locus YDR297W, strain sur2, active compounds read low 0.993 | locus YDR318W, strain mcm21, active compounds read low 1.01 | locus YDR334W, strain swr1, active compounds read low 0.972 | locus YDR335W, strain msn5, active compounds read low 0.984 | locus YDR388W, active compounds read low 1.01 | locus YDR392W, strain spt3, active compounds read low 0.932 | locus YDR502C, strain sam2, active compounds read low 1.01 | locus YEL003W, strain gim4, active compounds read low 0.991 | locus YEL037C, strain rad23, active compounds read low 0.948 | locus YEL061C, strain CIN8 (second series), active compounds read low 0.975 | locus YEL061C, strain CIN8, active compounds read low 1.01 | locus YER015W, strain faa2, active compounds read low 0.995 | locus YER016W, strain bim1, active compounds read low 0.992 | locus YER110C, active compounds read low 1.01 | locus YER111C, strain swi4, active compounds read low 0.992 | locus YER155C, strain BEM2 (second series), active compounds read low 0.987 | locus YER155C, strain BEM2, active compounds read low 1.01 | locus YER167W, strain BCK2, active compounds read low 1 | locus YFR010W, strain ubp6, active compounds read low 0.964 | locus YGL078C, strain dbp3, active compounds read low 1.02 | locus YGL086W, strain mad1, active compounds read low 0.997 | locus YGL167C, strain pmr1, active compounds read low 0.999 | locus YGL173C, strain kem1, active compounds read low 0.999 | locus YGL227W, strain vid30, active compounds read low 0.992 | locus YGL240W, strain doc1, active compounds read low 0.988 | locus YGL248W, strain PDE1, active compounds read low 1.01 | locus YGL253W, strain hxk2, active compounds read low 0.997 | locus YGR135W, strain pre9, active compounds read low 1.01 | locus YGR252W, strain gcn5, active compounds read low 0.998 | locus YHR013C, strain ard1, active compounds read low 0.968 | locus YHR027C, strain rpn1, active compounds read low 0.982 | locus YHR030C, strain SLT2, active compounds read low 1.01 and 1.06 | locus YHR079C, strain IRE1 (second series), active compounds read low 1.01 | locus YHR079C, strain IRE1, active compounds read low 1.03 | locus YHR094C, strain hxt1, active compounds read low 1.01 | locus YHR129C, strain ARP1, active compounds read low 1.01 | locus YHR142W, strain chs7, active compounds read low 1.01 | locus YHR200W, strain rpn10, active compounds read low 1.01 | locus YIL066C, strain RNR3, active compounds read low 1.01 | locus YIL073C, strain SPO22, active compounds read low 1.03 | locus YIL125W, strain kgd1, active compounds read low 1.01 | locus YIR030C, strain dcg1, active compounds read low 1 | locus YJL092W, strain hpr5, active compounds read low 0.982 | locus YJL095W, strain BCK1 (second series), active compounds read low 1 | locus YJL095W, strain BCK1, active compounds read low 0.997 and 0.966 | locus YJL115W, strain asf1, active compounds read low 0.982 | locus YJL129C, strain trk1, active compounds read low 0.985 | locus YJL134W, strain LCB3, active compounds read low 1 | locus YJL154C, strain vps35, active compounds read low 0.978 | locus YJL164C, strain tpk1, active compounds read low 0.997 | locus YJL166W, strain qcr8, active compounds read low 1.06 | locus YJL168C, strain set2, active compounds read low 1 | locus YJL187C, strain SWE1 (second series), active compounds read low 1 | locus YJL187C, strain SWE1, active compounds read low 0.981 | locus YJR043C, strain POL32, active compounds read low 1.03 | locus YJR066W, strain TOR1, active compounds read low 0.991
